Compound activity as filed in PubChem.
An excerpt weighted towards active compounds, which were near 4.7% of everything screened.
D1 antag – antagonists of human D1 dopamine receptor; P21728; HEK293 TREx D1 cells, calcium flux, dopamine EC80; stronger effect = lower value; activity change, negative = inhibition, % at 10 µM; 3.2% of 360,000 active; AID 504652; in the data active = activity change below about -30%; note: % is set by controls: 0 for no effect and ±100 for the full control effect
Target sequence (P21728 whole entry, looked up): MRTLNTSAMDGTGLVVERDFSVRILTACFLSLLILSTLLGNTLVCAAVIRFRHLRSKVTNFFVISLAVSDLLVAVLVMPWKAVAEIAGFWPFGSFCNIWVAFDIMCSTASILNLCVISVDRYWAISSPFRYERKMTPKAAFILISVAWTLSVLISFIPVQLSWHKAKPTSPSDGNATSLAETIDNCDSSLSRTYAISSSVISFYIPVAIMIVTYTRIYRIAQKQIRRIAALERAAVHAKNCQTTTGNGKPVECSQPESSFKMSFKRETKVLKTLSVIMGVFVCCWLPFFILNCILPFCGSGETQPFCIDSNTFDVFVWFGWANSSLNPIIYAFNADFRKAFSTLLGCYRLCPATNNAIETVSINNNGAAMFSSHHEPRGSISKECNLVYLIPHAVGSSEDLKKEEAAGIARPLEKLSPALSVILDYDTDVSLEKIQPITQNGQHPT
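Antagonism measured as reduced calcium response to an EC80 dopamine addition following 180 s compound pre-read; cells were inducible HEK293 Trex D1 plated overnight at 30 C, read kinetically at 1 cycle/sec.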
D1 potentiator – enhances dopamine response at the human D1 receptor | P21728 | HEK293 TREx D1 cells, calcium flux, dopamine EC20 potentiation | potentiation, % at 10 µM | 0.036% of 360,000 active | AID 504651; in the data active = potentiation above about 30%; note: 0% is about no effect
D1 agonist – activates the human D1 dopamine receptor; activation, % at 2 µM; HEK293 T-REx D1 cells, calcium flux, agonist mode; AID 504660; 1% of 360,000 active; P21728; note: 0% is about no effect
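Tetracycline-induced HEK293 TREx D1 cells, force-coupled to calcium signalling, were dye-loaded with a no-wash calcium kit. Compound was pin-added after a 10 s baseline. Fluorescence was read kinetically at 1 cycle/s for 180 s, with calcium rises flagged as agonism.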
TRHR PAM – allosteric enhancers of human TRH receptor | P34981 | TRHR cells, fluo-8 calcium fluorescence, EC20 TRH enhancement | enhancement, % at 2 µM | 0.66% of 360,000 active | AID 493056; in the data active = enhancement above about 30%; note: 0% is about no effect
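Enhancer read-out: after compound pinning and an initial kinetic agonist-mode read, an EC20 of TRH (10 nM final) was injected and fluo-8 calcium signal (Ex 480/Em 530) followed at 1 s/cycle for 100 cycles in TRHR-expressing cells.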
TRHR ag – activates the human TRH receptor. P34981. TRHR cells, calcium flux fluo-8, FDSS agonist mode. activation, % at 2 µM. 0.18% of 360,000 active; note: 0% is about no effect
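Read-out: compound-evoked intracellular calcium rise in TRHR cells, fluo-8 dye, kinetic FDSS fluorescence at 1 s/cycle following a 10-cycle baseline. Cells cultured overnight before dye loading (30 min–1.5 h, RT).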
Active calls of the source: *; nt = no result given. Cut-off read from the data, not from the text of the source, unless noted: active = activation above about 30%; inactive = the rest.

SMILES	D1 antag	D1 potentiator	D1 agonist	TRHR PAM	TRHR ag
Cc1cccc(-n2c(/C=C/c3c[nH]c4ccccc34)nc3ccccc3c2=O)c1	-6	3	8	-9	2
Cc1ccccc1-n1c(O)c(/C=N/Nc2nc3c(c(=O)n(C)c(=O)n3C)n2C)c(=O)[nH]c1=S	-60*	-3	2	-1	1
COC(=O)C1=C(c2ccc(F)cc2F)C[C@@H]2CC[C@H]1N2C(=O)NC1Cc2ccccc2C1	nt	3	-3	-5	-1
Brc1ccc(Oc2ccc(Br)cc2Br)c(Br)c1	nt	-3	5	1	1
COc1ccc(Cc2nccc3cc(OC)c(OC)cc23)cc1OC	-32*	-3	8	-5	0
Cc1ccccc1CN1C(=O)C(C)N=C(c2ccccc2)c2ccccc21 (stereo not drawn)	-8	-5	2	-4	-1
Cc1ccc(Cn2cccc(C(=O)Nc3nnc(C)s3)c2=O)cc1	nt	0	-1	2	0
NCCc1ccc(S(N)(=O)=O)cc1	5	-4	0	40*	0
CC(C)N1CCN(Cc2cccc3c2OCO3)CC1CCO (stereo not drawn)	-1	-5	1	13	1
S=C=Nc1cccc(C2(N3CCCCC3)CCCCC2)c1	-91*	-7	4	4	-1
CCN1/C(=C\C=C\C2=[N+](CC)c3ccccc3C2(C)C)C(C)(C)c2ccccc21	-22	-4	204*	5	124*
N#CC1=C(N)Oc2c(c(=O)sc3ccccc23)C1c1cccnc1 (stereo not drawn)	-4	-2	1	35*	-1
C[C@H]1CC[C@@H]2[C@@H](C)[C@H]3[C@H](C[C@H]4[C@@H]5CC=C6C[C@@H](O[C@@H]7O[C@H](CO)[C@H](O)[C@H](O[C@@H]8O[C@H](CO)[C@@H](O)[C@H](O)[C@H]8O)[C@H]7O[C@@H]7O[C@@H](C)[C@H](O)[C@@H](O)[C@H]7O)CC[C@]6(C)[C@H]5CC[C@]34C)N2C1	-10	3	96*	-7	14
COc1ccc2[nH]cc(CCN=C(N)N)c2c1	-19	-6	2	36*	0
COc1cccc(N2C(=O)/C(=C/c3ccc(C)o3)C(=O)NC2=S)c1	1	8	2	-4	2
O=C(N/N=C/c1c(O)n(CCc2ccccc2)c(=O)[nH]c1=O)c1ccncc1	-37*	2	-1	4	1
CN(CCc1ccccc1)Cc1c[nH]c2ccccc12	-66*	-13	12	10	3
Cc1cccc(-n2c(O)c(/C=N/Nc3nc4c(c(=O)n(C)c(=O)n4C)n3C)c(=O)[nH]c2=S)c1	-5	-4	5	4	1
CC(C)c1ccc(NC(=O)CN2C(=O)CN=C(c3ccccc3)c3ccccc32)cc1	1	1	1	0	0
Cc1ccc(C)c(C2(O)CC(C)N(C)CC2C)c1 (stereo not drawn)	-46*	-5	1	1	1
O=C(c1ccc2c(c1)N(Cc1c(F)cccc1Cl)C(=O)c1ccccc1S2)N1CCC2(CC1)OCCO2	5	1	1	-13	-1
CCN(CC)c1ccc(C=C2C(=O)N(C)C(=S)N(C)C2=O)o1	-10	0	50*	1	0
O=C(CCc1ccccc1)N1C[C@H]2C[C@@H](C1)c1cccc(=O)n1C2	2	2	0	3	0
CC1=C[C@@H]2c3cccc4[nH]cc(c34)C[C@H]2N(C)C1	-37*	-10	31*	3	7
CCCCCCCSc1cc(OC)c(CCN(C)C)cc1OC	7	7	201*	4	-2
SMILES	D1 antag	D1 potentiator	D1 agonist	TRHR PAM	TRHR ag
CN(Cc1ccccc1)C(=O)CN1CCCC1=O	-17	-4	1	18	0
Cc1nnc(NC(=O)c2cccn(Cc3ccccc3F)c2=O)s1	2	-2	1	-1	0
C[C@H]1CCC/C=C/C2C[C@H](O)CC2[C@H](O)/C=C/C(=O)O1 (stereo partly drawn)	-41*	-3	2	-1	0
Cc1cccc(C)c1OC(=O)Cc1ccccc1	12	33*	0	-6	2
COC(=O)C1=C(c2cccc(C#N)c2)C[C@@H]2CC[C@H]1N2C(=O)N1CCCCC1	-37*	-2	1	0	0
CC(=O)N1CC(=O)Nc2ccc(Br)cc2C1c1ccc(F)cc1 (stereo not drawn)	0	-2	4	1	1
CCCCCCn1c(=O)c(C(=O)Nc2ncccc2C)c(O)c2ccccc21	-4	-1	17	-2	0
